Screening data as filed in PubChem.
FMDV inh = blocks foot and mouth disease virus. AID 1159524. Potency, µM (series often up to 57.9 µM), for inactives: at the highest dose activity change, negative = inhibition, usual class: inhibitors. 410,000 compounds, 1.2% hits. FMDV antiviral cell-based qHTS; calls by dose curve; tested in HEK293T cells; further: read-out not given here; potency means the concentration at half of the fitted maximal effect; nearly all actives have a fitted effect of over 45% in size
HCV inh = blocks hepatitis C virus; Huh7.5.1 HCVcc-Cre infection, luciferase reporter, 44 h; Potency, µM (top dose mostly 41.8 µM), inactives show top-dose activity change, negative = inhibition, usual class: inhibitors; 340,000 compounds, 3.4% hits; further: potency means the concentration at half of the fitted maximal effect
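Compounds are dispensed onto cells plated 4 h earlier at 1,000 per well, with HCVcc-Cre virus (about 0.5 moi) added next. Following 44 h of culture, luminescent signal is measured for 15 sec after 15 min with substrate at room temperature.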
HCMV antiviral = human cytomegalovirus inhibition | HFF cells, HCMV-luciferase reporter, 72 h; hits give low values | activity change, negative = inhibition, % at 57.5 µM | 410,000 compounds, 4.5% hits | AID 1259415; in the data active means activity change below about -60%; inconclusive means no clear call, values can overlap the other calls; inactive means above about -39%
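Luciferase read-out from HCMV-luciferase-infected HFFs (MOI 1 PFU/cell) 72 h post infection at 37C; compounds added after 16 h cell attachment; activity normalized between buffer-only basal and Salinomycin (10uM) inhibitor controls.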
AmpC inh no detg = inhibitors of E. coli AmpC beta-lactamase without detergent | P00811 | 330,000 compounds, 0.52% hits | Potency, µM (series often up to 57.1 µM), without a hit: at the top dose activity change, negative = inhibition, hits mostly inhibitors | AmpC nitrocefin hydrolysis, absorbance 480 nm, 0.0001% Triton;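 further: potency means the concentration at half of the fitted maximal effect; plate controls were no compound for no effect and no enzyme for full effect; nearly all actives have a fitted effect of over 20% in size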
Target sequence (P00811 whole entry, looked up): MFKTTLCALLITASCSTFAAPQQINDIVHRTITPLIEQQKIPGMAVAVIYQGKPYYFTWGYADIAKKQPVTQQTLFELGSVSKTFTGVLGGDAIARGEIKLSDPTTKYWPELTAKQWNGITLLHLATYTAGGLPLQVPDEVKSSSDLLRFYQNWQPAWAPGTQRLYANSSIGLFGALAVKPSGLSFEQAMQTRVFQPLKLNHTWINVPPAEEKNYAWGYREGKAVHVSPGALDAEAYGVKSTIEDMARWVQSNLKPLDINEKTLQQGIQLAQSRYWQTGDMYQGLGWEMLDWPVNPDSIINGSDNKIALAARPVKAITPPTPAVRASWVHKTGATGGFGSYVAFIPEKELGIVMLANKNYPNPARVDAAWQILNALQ
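AmpC (5.3 nM in the dispensed reagent) in 20 mM phosphate pH 7.0 with 0.01% (detergent screen) or 0.0001% Triton X-100 was preincubated with compounds for 15 min at room temperature. Nitrocefin was then added from an 800 uM solution, and hydrolysis was followed at 480 nm.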
AmpC inh detg = blocks E. coli AmpC beta-lactamase in detergent assay; P00811; AmpC hydrolysis of nitrocefin, absorbance 480 nm, 0.01% Triton; Potency, µM (top dose mostly 114 µM), for inactives: at the highest dose activity change, negative = inhibition, hits mostly inhibitors; 370,000 compounds, 0.041% hits;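 further: potency means the concentration at half of the fitted maximal effect; 0% = no-compound wells and -100% = no-enzyme wells; nearly all actives have a fitted effect of over 25% in size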
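20 mM phosphate pH 7.0 + 0.01% (detergent screen) or 0.0001% Triton X-100; 5.3 nM AmpC reagent; cpd preinc 15 min RT; nitrocefin (800 uM stock) to start; A480 q20 s × 4 min; Activity was normalised to no-enzyme and no-compound control wells.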
* marks the source's active call; other numbers are inactive results; ? = inconclusive; nt = no result shown; [ ] = remark or other dose. Compounds with a hit are over-represented: about 7.3% of the library has one in this group of screens. Unless noted, the call rests on the fitted dose curve; in most records, active means well fitted curve in the direction sought with a large enough effect; inconclusive means small, poorly fitted or top-dose-only effect, or another doubt; inactive means no such curve, though single readings can be large; an effect the other way counts as inactive or inconclusive. Unless noted, on the % scale 0 is the no-effect control and ±100 the full control effect.

SMILES	FMDV inh	HCV inh	HCMV antiviral	AmpC inh no detg	AmpC inh detg
Cc1cccc(NC(=S)NNc2ncc(C(F)(F)F)cc2Cl)c1	?	11.2µM*	?	-22.8%	-13.6%
CCOc1cc2[nH]c(=O)n(Cc3ccc(C(=O)NCCCN4CCC(C)CC4)cc3)c(=O)c2cc1OCC	-8.6%	?	-64.4*	98.0%	-0.3%
CS(=O)(=O)Cc1ccc(C(=O)Nc2cccc(-c3nc4ccccc4[nH]3)c2)cc1	14.4%	?	7.3	-33.3%	1.8%
Clc1ccc(-n2cccc2CN2CCOc3ccc(CN4CCOCC4)cc3C2)nc1	-6.0%	nt	nt	nt	nt
CC(NC(=O)c1cc(COc2ccc3ncccc3c2)on1)c1ccc(F)cc1 (stereo not drawn)	1.78µM*	2.24µM*	-85.1*	-9.3%	-4.0%
COC(=O)C1CN(C(=O)c2ccc(OC(F)F)cc2)c2ccccc2O1 (stereo not drawn)	2.4%	21.4%	?	-1.1%	?
COc1ccc(C(=O)NCCC2=CCCCC2)cc1	12.6µM*	5.9%	-4.0	-11.3%	-1.0%
Cc1ccccc1C(=O)N1CCN(c2ccc([N+](=O)[O-])c(NCc3ccco3)c2)CC1	-13.1%	12.6µM*	-27.5	6.2%	-6.2%
C=CCn1c(SCCOc2ccccc2)nnc1C(C)NC(=O)c1ccccc1 (stereo not drawn)	-22.1%	-14.9%	18.1	56.9%	-6.2%
CCSC1=C(C#N)C(c2ccc(Cl)cc2)C2=C(CCCC2=O)N1 (stereo not drawn)	-21.1%	25.1µM*	-9.9	-27.3%	2.9%
Cc1ccccc1NC(=O)Nc1cc(-c2ccccc2)nn1C	32.3%	-15.4%	35.8	-4.6%	1.3%
COCCn1c(SCC(=O)c2c(-c3ccccc3)n(C)c3ccccc23)nnc1-c1ccncc1	-8.7%	?	-35.7	181.0%	2.0%
CCOC(=O)[C@@H]1[C@H]2COc3cc(OC)ccc3[C@@H]2N2C(=O)N(c3ccc(F)cc3)C(=O)[C@]12C	-10.0%	-0.1%	-28.2	61.6%	-5.2%
COC(=O)C1=C(c2cccc3c2S(=O)(=O)c2ccccc2-3)C[C@@H]2CC[C@H]1N2C(=O)N1CCOCC1	-10.1%	-1.1%	24.0	111.5%	7.7%
CS(=O)(=O)Nc1ccc(C2=NN(C(=O)C3CCCCC3)C(c3cccs3)C2)cc1 (stereo not drawn)	20µM*	4.8%	-62.2*	7.08µM*	-14.7%
CC(=O)c1cccc(NC(=O)CC2CCCC2)c1	55.5%	-5.6%	20.5	-15.3%	6.1%
COc1cccc(-n2c(-c3ccco3)nc3c(cnn3-c3ccccc3C)c2=O)c1	14.1µM*	nt	-32.7	nt	0.8%
COCCCn1c(N)c(C(=O)NCCC(C)C)c2nc3ccccc3nc21	-13.2%	8.91µM*	-27.1	172.6%	?
Cc1cccc(-n2c(-c3ccco3)nc3ccccc3c2=O)c1C	-28.4%	9.6%	-75.7*	7.0%[2.29 µM]	9.2%
COc1ccc(S(=O)(=O)N2c3ccc(F)cc3CCC2C)cc1 (stereo not drawn)	-26.1%	3.5%	-78.1*	nt	nt
COCCNC(=S)N(C)[C@H]1C[C@H]2c3[nH]c4c(-c5ccc6c(c5)OCO6)cccc4c3CCN2C(=O)[C@H]1[C@H](C)O	nt	nt	-13.5	nt	nt
CCOC(=O)c1cc2[nH]c3ccccc3c2[n+](-c2ccc([N+](=O)[O-])cc2)c1C	-24.9%	-8.9%	-13.5	-8.3%	?
C=CCn1c(CCNC(=O)c2ccc(Cl)c(Cl)c2)nnc1SCCOc1ccc(OC)cc1	28.2µM*	10µM*	-5.0	47.1%	-5.8%
COc1ccc(-c2cc(C(=O)OCC(=O)N3CCCC3)c3ccccc3n2)cc1	-3.1%	?	19.0	133.0%	-8.1%
Cc1cc(C)c2nc(SCC#N)cc(C)c2c1	nt	?	-16.3	-31.8%	-14.7%
SMILES	FMDV inh	HCV inh	HCMV antiviral	AmpC inh no detg	AmpC inh detg
Cc1nc2ccccc2n1-c1nc(-c2ccco2)cc(C(F)(F)F)n1	-5.6%	3.16µM*	-104.0*	-17.6%	1.1%
Cn1c(=O)n(Cc2ccccc2)c(=O)c2c1nc1n2CCCN1C1CCCCC1	?	4.9%	-37.6	nt	nt
Cc1cccc(N=C2c3cc([N+](=O)[O-])ccc3-c3c2cc([N+](=O)[O-])cc3[N+](=O)[O-])c1	?	7.08µM*	15.7	nt	nt
FC(F)(F)c1cccc(-c2nnc(-c3ccccc3)c(N3CCOCC3)n2)c1	0.0%	10µM*	-32.8	42.7%	?
CCc1nc2ccccc2c(C(=O)Oc2cccc3cccnc23)c1C	-11.5%	2.24µM*	26.8	-0.6%	-9.3%
Cc1nc2sc(C(c3cccs3)N3CCN(c4cccc(Cl)c4)CC3)c(O)n2n1 (stereo not drawn)	0.0%	-28.7%	-61.9*	99.3%	-2.0%
CC(=O)c1ccc(-c2ccc(C(=O)N3CCCc4ccccc43)o2)cc1	-15.2%	?	?	-16.4%[11.4 µM]	?
Cc1cccc(C(c2sc3nc(-c4ccco4)nn3c2O)N2CCN(c3ccccc3F)CC2)c1 (stereo not drawn)	28.6%	nt	13.3	nt	4.0%
CN(/N=C/c1cc(Br)cc(Br)c1O)c1cccc(C(F)(F)F)n1	?	-14.8%	-65.2*	-6.0%	-11.3%
Cc1ccc(OCc2cc(C(=O)NC3CCCCC3)no2)cn1	?	?	0.0	6.3%	-4.1%
CC(=O)N(/N=C/c1ccc(C)cc1)c1nc(CCl)cs1	8.8%	7.5%	13.7	-14.6%	-4.1%
CNCCNC[C@H](Cc1cccc2ccccc12)NCCc1ccccc1	-20.2%	?	-100.3*	39.8%	nt
COC(=O)COc1ccc(S(=O)(=O)NCCC2=CCCCC2)cc1C	17.8%	10.1%	-20.7	-1.5%	1.2%
CCOc1cc2[nH]c(=S)n(Cc3ccc(C(=O)NCCCN4CCOCC4)cc3)c(=O)c2cc1OCC	-7.1%	9.2%	-29.3	171.9%	-6.7%
O=[N+]([O-])c1ccc(N2CCNCC2)cc1NCc1ccco1	-6.9%	?	-18.2	17.8µM*	-10.5%
Cc1cc(SCC(=O)OCC(=O)N(C)c2ccccc2)nc2ccccc12	-8.1%	0.9%	-14.0	21.2%	-10.4%
COCCN1Cc2cccc(C(=O)Nc3cccc(-c4nc5ccccc5[nH]4)c3)c2C1=O	-12.3%	?	-69.1*	102.7%	-6.4%
COc1ccc(S(=O)(=O)NCc2ccncc2)cc1NC(=O)c1ccccc1	-19.5%	-2.6%	-79.4*	2.3%	0.9%
Cc1ccc2oc(=O)n(CCNC(=O)Nc3ccccc3Cl)c2c1	?	nt	-21.9	nt	3.0%
Cc1c(NC(=O)CSc2nnc3c4ccccc4n(CCc4ccccc4)c3n2)c(=O)n(-c2ccccc2)n1C	?	?	-85.1*	46.1%	3.6%
CCCCOc1ccc(-n2nc(C)cc2C)nn1	17.7%	8.5%	-82.4*	-7.1%	-19.2%
